# Measured values as given in ChEMBL document CHEMBL4808148, “HDAC6 screening dataset using tau-based substrate in an enzymatic assay yields selective inhibitors and activators” (2021).
# The campaign covered roughly 5,600 compounds. About 390 (7%) showed an effect of 50% or more. What follows is part of a selection rich in strong results, with near analogues and random picks from the rest.
# Target: T1, Protein deacetylase HDAC6 (Homo sapiens) (UniProt Q9UBN7)
# T1 sequence (whole entry): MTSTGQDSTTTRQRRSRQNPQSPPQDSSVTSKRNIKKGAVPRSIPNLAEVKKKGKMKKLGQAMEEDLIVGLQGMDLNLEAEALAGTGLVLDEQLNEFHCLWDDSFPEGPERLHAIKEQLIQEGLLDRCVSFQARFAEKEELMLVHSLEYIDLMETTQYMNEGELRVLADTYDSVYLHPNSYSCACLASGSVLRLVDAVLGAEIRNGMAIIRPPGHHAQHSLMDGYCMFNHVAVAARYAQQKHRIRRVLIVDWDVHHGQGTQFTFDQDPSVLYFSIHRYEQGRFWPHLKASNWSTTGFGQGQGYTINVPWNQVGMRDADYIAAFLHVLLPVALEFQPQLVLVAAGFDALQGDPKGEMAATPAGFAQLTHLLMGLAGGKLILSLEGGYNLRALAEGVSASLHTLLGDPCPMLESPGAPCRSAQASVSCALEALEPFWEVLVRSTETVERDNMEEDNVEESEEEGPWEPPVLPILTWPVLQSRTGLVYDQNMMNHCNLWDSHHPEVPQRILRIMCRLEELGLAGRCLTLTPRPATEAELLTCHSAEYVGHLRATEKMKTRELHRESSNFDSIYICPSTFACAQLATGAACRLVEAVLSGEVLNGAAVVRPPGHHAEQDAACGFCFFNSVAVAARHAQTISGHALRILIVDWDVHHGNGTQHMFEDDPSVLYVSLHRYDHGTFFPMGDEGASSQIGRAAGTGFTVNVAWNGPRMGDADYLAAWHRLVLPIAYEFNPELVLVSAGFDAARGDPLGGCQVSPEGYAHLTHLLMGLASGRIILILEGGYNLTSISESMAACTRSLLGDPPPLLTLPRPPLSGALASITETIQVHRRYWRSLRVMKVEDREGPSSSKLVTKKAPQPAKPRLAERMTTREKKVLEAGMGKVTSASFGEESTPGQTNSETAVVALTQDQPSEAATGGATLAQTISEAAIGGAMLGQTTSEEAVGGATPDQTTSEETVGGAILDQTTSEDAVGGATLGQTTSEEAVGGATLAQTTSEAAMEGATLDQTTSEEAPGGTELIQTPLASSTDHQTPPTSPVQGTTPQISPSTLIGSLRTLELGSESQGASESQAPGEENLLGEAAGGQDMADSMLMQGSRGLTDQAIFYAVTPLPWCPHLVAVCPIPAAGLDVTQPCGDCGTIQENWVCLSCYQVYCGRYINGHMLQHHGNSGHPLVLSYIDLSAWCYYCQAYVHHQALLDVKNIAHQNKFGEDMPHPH
# Settings: at 10 µM
row,Compound,inhibition
1,O=C1NC(=O)/C(=C/c2ccc3c(c2)OC(F)(F)O3)S1,0.87%
2,O=C(NCc1ccccn1)Nc1nnc(-c2ccco2)o1,1.12%
3,Cc1ccc(O)c(/N=N/c2ccccc2)n1,102%
4,CC(C)(C)c1cc(C(=O)/C(C#N)=N/Nc2cccc(Cl)c2)no1,58.9%
5,Cc1nn(-c2ccccc2)c(C)c1/C=N/N1CCN(Cc2ccccc2)CC1,9.22%
6,CCOc1ccccc1C(N)=O,18.7%
7,CNC(=O)CN(CCN(CCN(CC(=O)O)CC(=O)NC)CC(=O)O)CC(=O)O,17.5%
8,CSc1cc2c(cc1C(F)(F)F)N(C(=O)Nc1cccnc1)CC2,19.3%
9,N[C@@]1(C(=O)O)CS(=O)(=O)[C@H]2[C@H](C(=O)O)[C@H]21,9.11%
10,O=C(/C=C/c1cccnc1)c1ccncc1,2.24%
11,N=C(Nc1ccc(I)cc1)NC1C2CC3CC(C2)CC1C3 (stereo unspecified),1.97%
12,CCCCCCCCCCCCCC[C@@H](O)[C@@H](O)[C@@H](N)CO,0.56%
13,CCCCNc1nc(N)c2[nH]c(=O)n(Cc3ccc(OCCN(C)C)nc3)c2n1,-9.47%
14,CCS(=O)(=O)c1ccc2oc(-c3ccc4ccccc4c3)nc2c1,97.2%
15,CC(C)C[C@H](NC(=O)[C@@H](Cc1c[nH]c2ccccc12)NC(=O)[C@H](Cc1ccc(O)cc1)NC(=O)[C@H](CO)NC(=O)[C@H](Cc1c[nH]c2ccccc12)NC(=O)[C@H](Cc1c[nH]cn1)NC(=O)[C@@H]1CCC(=O)N1)C(=O)N[C@@H](CCCNC(=N)N)C(=O)N1CCC[C@H]1C(=O)NCC(N)=O,-2.71%
16,NC1=NCC2c3ccccc3Cc3ccccc3N12 (stereo unspecified),4.93%
17,CN(CC[C@@H](Oc1ccc(-c2ccccc2)cc1)c1ccc(F)cc1)CC(=O)O,-3.28%
18,COc1ccc(-c2cc(=O)c3c(O)cc(O)cc3o2)cc1O,92.8%
19,O=c1cc(-c2ccccc2)oc2cc(O)c(O)c(O)c12,99.6%
20,Nc1cc(F)ccc1NC(=O)/C=C/c1cnn(C/C=C/c2ccccc2)c1,12.4%
21,N[C@@H](Cc1cc(-c2ccc(Cl)cc2Cl)cc(CP(=O)(O)O)c1O)C(=O)O,4.67%
22,O=C(Nc1ccc(OC(F)(F)F)cc1)c1sccc1NCc1ccnc2ccccc12,18.5%
23,COc1cc(N2CCC(O)CC2)ccc1Nc1cc(Nc2ccccc2S(=O)(=O)C(C)C)c2cc[nH]c2n1,12.8%
24,CNc1nc(NCc2ccc(NS(C)(=O)=O)cc2Cl)cc(-c2ccccn2)n1,13.6%

row,Compound,inhibition
1,COc1ccccc1OC(=O)C(C)c1ccc(CC(C)C)cc1 (stereo unspecified),10.7%
2,CCCCc1ccc(NS(=O)(=O)c2ccc(F)cc2)cc1,18.6%
3,O=C1c2c(O)ccc(O)c2C(=O)c2c(NCCNCCO)ccc(NCCNCCO)c21,28.6%
4,CCCCC(=O)O[C@]1(C(=O)CO)CC[C@H]2[C@@H]3CCC4=CC(=O)CC[C@]4(C)[C@H]3[C@@H](O)C[C@@]21C,55.9%
5,CC(C)Nc1cccnc1N1CCN(C(=O)c2cc3cc(NS(C)(=O)=O)ccc3[nH]2)CC1,51.2%
6,N[C@@H]1CCCN(c2c(/C=C3\SC(=O)NC3=O)cccc2-c2ccccc2)C1,104%
7,Fc1ccc(-c2nc3n(c2-c2ccncc2)CCS3)cc1,-4.98%
8,COC(=O)c1ccccc1-c1c2ccc(N)cc2[o+]c2cc(N)ccc12,2.6%
9,CCN(Cc1ccccc1)C(=O)Cn1c(=O)n(C)c2cnc(-c3ccccc3)nc21,31.2%
10,O=C1Nc2ccccc2/C1=C1/Nc2ccccc2C1=O,60.6%
11,CCCCCCCCCCCCCCCC[N+](C)(C)Cc1ccccc1,36.2%
12,O=C(Oc1ccccc1C(=O)O)c1ccccc1O,43.2%
13,Ic1cc(-c2ccccc2)ncn1,25.2%
14,CC(C)=CCC/C(C)=C/CC/C(C)=C/CC[C@]1(C)CCc2cc(O)cc(C)c2O1,-4.35%
15,O=S(=O)(Cc1ccccc1)Nc1ccc(-c2ccc3c(cnn3-c3ccc(F)cc3)c2)c(C(F)(F)F)c1,-8.14%
16,Cc1nc(C#Cc2ccnc(Cl)c2)c(C)n1-c1ccc(F)cc1,5.29%
17,Cc1cc(C)n(-c2cccc([C@H](CC(=O)O)CN3CC[C@@H](CCc4ccc5c(n4)NCCC5)C3)c2)n1,-4.01%
18,COc1ccc(C(=O)N2CCCc3cc(C4=NNC(=O)SC4C)ccc32)cc1OC (stereo unspecified),7.12%
19,CCCCN(CC)c1nc(C)nc2c1c(C)c(C)n2-c1c(C)cc(C)cc1C,7.01%
20,O=c1c(-c2ccc(O)cc2)coc2c(C3OC(CO)C(O)C(O)C3O)c(O)ccc12 (stereo unspecified),5.48%
21,Cc1ccc(NC(=O)c2cccc(N(C)C)c2)cc1NC(=O)c1ccc(O)cc1,80.4%
22,CC(CCCCC(=O)Nc1ccc(C(F)(F)F)cc1)NCCc1c[nH]cn1 (stereo unspecified),3.94%
23,CC(CN(C)C)CN1c2ccccc2Sc2ccccc21 (stereo unspecified),30.9%
24,O=C(c1ccc(/C=C/c2n[nH]c3ccccc23)cc1)N1CCNCC1,94.8%

row,Compound,inhibition
1,O=C(CCCCCCC(=O)NO)NO,99.2%
2,FC(F)(F)c1cccc(-c2noc(-c3cc(-c4ccccc4)c(C(F)(F)F)s3)n2)c1,18.5%
3,O=C(O)COCCN1CCN(C(c2ccccc2)c2ccc(Cl)cc2)CC1 (stereo unspecified),-6.57%
4,CN(NC(=O)CC(=O)NN(C)C(=S)c1ccccc1)C(=S)c1ccccc1,1.95%
5,CC(=O)OC[C@H]1O[C@@H](n2ccc(=O)[nH]c2=O)[C@H](OC(C)=O)[C@@H]1OC(C)=O,41.6%
6,Nc1ncnc2[nH]nc(Nc3ccc(F)cc3)c12,17.6%
7,Cn1c([N+](=O)[O-])cnc1COC(N)=O,2.87%
8,CCCCCCN(CCCCCC)C(=O)Cc1c(-c2ccc(F)cc2)[nH]c2ccccc12,0.87%
9,NC(=O)c1ccc([N+](=O)[O-])cc1Cl,8.11%
10,O=C(Nc1cccc(Nc2ncc(Br)c(NCCc3cnc[nH]3)n2)c1)N1CCCC1,41.2%
11,COc1ccc2cc(C(C)C(=O)Oc3ccc(C(N)=S)cc3)ccc2c1 (stereo unspecified),29%
12,COc1c(Nc2ccc(S(C)(=O)=O)nc2C)ncnc1OC1CCN(C(=O)OC(C)C)CC1,42.5%
13,COC(=O)Nc1nc2cc(C(=O)c3ccccc3)ccc2[nH]1,-5.79%
14,Cc1ccc(Nc2ncc3c(n2)N(C)C(=O)N(c2cc(NC(=O)c4cccc(C(F)(F)F)c4)ccc2C)C3)cn1,2.43%
15,CCOC(=O)C1=C(C)NC(=S)NC1c1cccc(O)c1 (stereo unspecified),7.87%
16,CC1(C)CN2C(CS/C(=N\C3CCCCC3)NC3CCCCC3)=CSC2=N1,12.2%
17,Clc1ccccc1CNC[C@H]1CC[C@H](CNCc2ccccc2Cl)CC1,9.4%
18,CC1(C)CC(Oc2ccc(-c3ccc(-c4cn[nH]c4)cc3O)nn2)CC(C)(C)N1,8.09%
19,CC(=O)Nc1ccc(NC(=S)NC(=O)c2ccc(C(C)(C)C)cc2)cc1,-1.57%
20,CCc1cn([C@H]2C[C@H](O)[C@@H](CO)O2)c(=O)[nH]c1=O,-6.76%
21,Nc1[nH]cnc2ncnc1-2,-1.89%
22,CCN(CC)CC1CCN(c2ncc3ncnc(Nc4ccc(F)c(Cl)c4)c3n2)CC1,22.9%
23,Fc1ccc(Cn2c(NC3CCNCC3)nc3ccccc32)cc1,6.44%
